# Assay results from PubChem BioAssay (EPA / NIEHS).
# Active and inactive are the calls of the source. The calls were made as follows: active = hit-call score of the fitted dose curve at least 0.9, where 1 is the maximum; inactive = score below 0.9.
# How the values were obtained:
# [1] = ATG_CRE_CIS: Attagene CIS-FACTORIAL HepG2 Assay for human cAMP Responsive Element (CRE) binding protein 3 (AID 2282926); conditions: HepG2 CRE cis-reporter, Attagene multiplexed mRNA; actives raise or lower the signal
# How it was run: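 Transfected HepG2 were treated for 24 hours, then RNA was extracted and reporter cDNA amplified with sequence-specific primers. Labelled fragments were separated by capillary electrophoresis, and the CRE signal was fitted bidirectionally with DMSO as baseline.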
# [2] = target: CCAAT/enhancer-binding protein beta (Homo sapiens) (UniProt P17676); experiment: ATG_C_EBP_CIS: Attagene CIS-FACTORIAL HepG2 Assay for human CCAAT/Enhancer Binding Protein (C/EBP) beta (AID 2282927); conditions: HepG2 Attagene cis-factorial transcription factor reporter; actives raise or lower the signal
# How it was run: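 Endogenous C/EBPb-driven reporter transcripts measured in transfected human HepG2 cells at 24 h via RT-PCR and capillary electrophoresis of labelled fragments. Activity fitted in both directions relative to DMSO baseline.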
# [3] = ATG_CMV_CIS: Attagene CIS-FACTORIAL HepG2 Assay for human CMV (Internal Marker) (AID 2282928); conditions: HepG2 CMV promoter reporter, transcription factor profiling; actives raise or lower the signal;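 also: endpoint acts as a background internal control marker rather than a target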
# How it was run: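 CMV internal-marker background readout in transiently transfected HepG2 cells bearing cis-regulated reporter units. Reporter mRNA is measured 24 h after dosing by RT-PCR and capillary electrophoresis, with bidirectional fitting against DMSO.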
# [4] = ATG_DR4_LXR_CIS: Attagene CIS-FACTORIAL HepG2 Assay for human Liver X Receptor (LXR), DR4 submotif (AID 2282929); conditions: HepG2 Attagene DR4 cis-reporter, mRNA transcription; actives raise or lower the signal
# How it was run: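 Total RNA from 24 h-treated, MRTU-transfected HepG2 cells underwent reverse transcription, PCR, fluorescent primer extension and restriction digestion before capillary electrophoresis. Both increases and decreases in reporter signal were fitted against DMSO.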
# [5] = target: Aryl hydrocarbon receptor (Homo sapiens) (UniProt P35869); experiment: ATG_Ahr_CIS: Attagene CIS-FACTORIAL HepG2 Assay for human Aryl Hydrocarbon Receptor (Ahr) (AID 2282930); conditions: HepG2 AhR cis-factorial reporter transcription; actives raise or lower the signal
# How it was run: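 Reporter mRNA levels, quantified by RT-PCR and fluorescent capillary electrophoresis, reflect endogenous AhR transcriptional activity in HepG2 cells carrying transfected cis-promoter reporter constructs. Readout at 24 h post-dose; gain or loss fitted against DMSO baseline.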
# [6] = ATG_AP_1_CIS: Attagene CIS-FACTORIAL HepG2 Assay for human Activator Protein 1 (AP-1) (AID 2282931); conditions: HepG2 Attagene cis-factorial AP-1 reporter mRNA; actives raise or lower the signal
# How it was run: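 HepG2, transient cis-reporter transfection; 24 h; readout RT-PCR/CE fluorescence; DMSO baseline, gain and loss fitted.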
# [7] = ATG_AP_2_CIS: Attagene CIS-FACTORIAL HepG2 Assay for human Activator Protein 2 (AP-2) (AID 2282932); conditions: HepG2 AP-2 cis-reporter, Attagene transcription factor profiling; actives raise or lower the signal
# How it was run: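 Step one: transient transfection of HepG2 with reporter transcription units. Step two: 24 h chemical exposure. Step three: RNA extraction, RT-PCR, labelled fragment analysis by capillary electrophoresis; DMSO serves as baseline.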
# [8] = ATG_BRE_CIS: Attagene CIS-FACTORIAL HepG2 Assay for human Bone Morphogenetic Protein (BMP) Response Element (BRE) (AID 2282933); conditions: HepG2 BMP response element reporter, Attagene transcription factor profiling; actives raise or lower the signal
# How it was run: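 HepG2 cells transiently transfected with multiplexed cis-element reporter units were dosed with chemical for 24 h. Reporter mRNA was measured by RT-PCR with fluorescent labelling, HpaI digestion and capillary electrophoresis; bidirectional fitting relative to DMSO.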
# [9] = target: Retinoic acid receptor alpha (Homo sapiens) (UniProt P10276); experiment: ATG_DR5_RAR_CIS: Attagene CIS-FACTORIAL HepG2 Assay for human Retinoic Acid Receptor Alpha (RARE), DR5 submotif (AID 2282934); conditions: HepG2 Attagene cis-factorial RARE DR5 reporter, mRNA; actives raise or lower the signal;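 as to AC50: reporter responds to endogenous RAR alpha beta and gamma in HepG2 not RARA alone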
# How it was run: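 Reporter transcripts from a DR5-regulated unit, measured via RT-PCR plus capillary electrophoresis, reflect endogenous RAR activity in transiently transfected human HepG2 liver cells. Exposure lasted 24 h; gain or loss of signal scored against DMSO.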
# [10] = target: Transcription factor E2F1 (Homo sapiens) (UniProt Q01094); experiment: ATG_E2F_CIS: Attagene CIS-FACTORIAL HepG2 Assay for human E2F Transcription Factor 1 (AID 2282935); conditions: HepG2 Attagene cis-reporter, E2F reporter RNA transcripts; actives raise or lower the signal
# How it was run: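 Total RNA from 24 h-treated, reporter-transfected HepG2 cells undergoes DNase I treatment, oligo(dT) reverse transcription, PCR and 6-FAM primer extension before capillary electrophoresis.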
# [11] = ATG_E_Box_CIS: Attagene CIS-FACTORIAL HepG2 Assay for human Enhancer Box (E-box) (AID 2282936); conditions: HepG2 E-box cis-reporter transcription, actives raise or lower the signal
# How it was run: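 DMSO served as negative control and baseline for bidirectional fitting. Human hepatoma HepG2 cells, transiently transfected with cis-reporter constructs, were dosed 24 h; reporter mRNA read by RT-PCR and capillary electrophoresis.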
# [12] = ATG_M_61_CIS: Attagene CIS-FACTORIAL HepG2 Assay for M61 Transcription Factor (Internal Marker) (AID 2282937); conditions: HepG2 Attagene CIS-FACTORIAL M61 internal marker reporter; actives raise or lower the signal
# How it was run: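 Transfect HepG2 with MRTUs; dose 24 h; isolate RNA; reverse-transcribe with DNase I treatment; PCR-amplify, FAM-label and cut with HpaI for 2 h at 37 C; resolve by CE. Bidirectional fitting against DMSO.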
# [13] = ATG_EGR_CIS: Attagene CIS-FACTORIAL HepG2 Assay for human Early Growth Response 1 (EGR1) (AID 2282938); conditions: HepG2 Attagene CIS-FACTORIAL EGR reporter mRNA; actives raise or lower the signal
# How it was run: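 After a 24 h treatment of transiently transfected HepG2 cells, total RNA was reverse-transcribed and reporter sequences PCR-amplified, labelled and run on capillary electrophoresis. Reporters sit under cis-regulatory promoters sensing endogenous factors.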
# [14] = ATG_M_19_CIS: Attagene CIS-FACTORIAL HepG2 Assay for M19 Transcription Factor (Internal Marker) (AID 2282939); conditions: HepG2 Attagene CIS-FACTORIAL M19 internal marker reporter; actives raise or lower the signal
# How it was run: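 HepG2 cells transiently transfected with cis-regulated multiple reporter transcription units were dosed for 24 h; reporter mRNA was quantified by RT-PCR, 6-FAM primer-extension labelling, HpaI digestion and capillary electrophoresis, with bidirectional fitting against DMSO baseline.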
# [15] = ATG_ERE_CIS: Attagene CIS-FACTORIAL HepG2 Assay for Estrogen Response Element (ERE) (AID 2282940); conditions: HepG2 ERE cis-reporter, Attagene RNA transcript; actives raise or lower the signal
# How it was run: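 HepG2 cells transiently transfected with cis-promoter-driven multiplexed reporter transcription units report endogenous TF activity. After 24 h compound exposure, reporter mRNA is quantified by RT-PCR with capillary electrophoresis fluorescence; bidirectional fitting versus DMSO baseline.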
# [16] = ATG_Ets_CIS: Attagene CIS-FACTORIAL HepG2 Assay for human Erythroblast Transformation Specific (ETS) (AID 2282941); conditions: HepG2 ETS cis-reporter transcription, actives raise or lower the signal
# How it was run: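 HepG2 cells transfected with multiple cis-regulated reporter units measuring endogenous ETS-driven transcription, 24 h after dosing. Reporter mRNA quantified by RT-PCR with capillary electrophoresis; bidirectional fit relative to DMSO.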
# [17] = target: Hepatocyte nuclear factor 3-beta (Homo sapiens) (UniProt Q9Y261); experiment: ATG_FoxA2_CIS: Attagene CIS-FACTORIAL HepG2 Assay for human Forkhead box A2 (FOXA2) (AID 2282942); conditions: HepG2 cis-reporter transcription factor activity, 24 h; actives raise or lower the signal
# How it was run: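 24 h dosing of HepG2 bearing cis-reporter constructs; mRNA readout by RT-PCR/CE fluorescence; bidirectional fit, DMSO baseline.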
# [18] = ATG_FoxO_CIS: Attagene CIS-FACTORIAL HepG2 Assay for human Forkhead box O (FoxO) (AID 2282943); conditions: HepG2 Attagene cis-reporter, FoxO element, mRNA; actives raise or lower the signal
# How it was run: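 Endogenous transcription factor activity read from multiplexed cis-promoter reporter transcripts in transiently transfected HepG2, 24 h after dosing. Reporter RNA measured via RT-PCR plus capillary electrophoresis of FAM-labeled products; gain or loss relative to DMSO.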
# [19] = ATG_GATA_CIS: Attagene CIS-FACTORIAL HepG2 Assay for human GATA Binding Protein (AID 2282944); conditions: HepG2 GATA cis-element reporter, Attagene multiplex mRNA; actives raise or lower the signal
# How it was run: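 HepG2 cells transiently transfected with multiplexed cis-element reporter units reflecting endogenous transcription factor activity; reporter mRNA measured after 24 h dosing by RT-PCR, 6-FAM labeling, HpaI digestion and capillary electrophoresis. Bidirectional fitting versus DMSO baseline.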
# [20] = ATG_GLI_CIS: Attagene CIS-FACTORIAL HepG2 Assay for human Zinc Finger Protein GLI1 (AID 2282945); conditions: HepG2, Attagene cis-factorial reporter mRNA, GLI element; actives raise or lower the signal
# How it was run: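 Bidirectional curve fits relative to DMSO, using reporter mRNA levels from RT-PCR plus capillary electrophoresis. Cells were HepG2 transiently carrying cis-regulated reporter constructs, harvested 24 h after dosing.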
# Transcription factor E2F1 (Homo sapiens), sequence (Q01094 whole entry, looked up): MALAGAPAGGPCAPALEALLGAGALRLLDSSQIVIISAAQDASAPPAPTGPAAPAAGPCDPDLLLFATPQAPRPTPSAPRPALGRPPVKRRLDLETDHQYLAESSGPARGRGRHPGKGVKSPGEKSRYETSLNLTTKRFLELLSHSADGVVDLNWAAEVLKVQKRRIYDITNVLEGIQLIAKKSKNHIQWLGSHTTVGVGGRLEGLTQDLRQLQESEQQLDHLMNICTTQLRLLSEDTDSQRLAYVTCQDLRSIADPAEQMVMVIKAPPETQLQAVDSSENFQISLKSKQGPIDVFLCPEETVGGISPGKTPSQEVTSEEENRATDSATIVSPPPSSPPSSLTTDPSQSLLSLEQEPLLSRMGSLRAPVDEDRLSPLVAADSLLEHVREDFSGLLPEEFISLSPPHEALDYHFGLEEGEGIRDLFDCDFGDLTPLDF
# CCAAT/enhancer-binding protein beta (Homo sapiens), sequence (P17676 whole entry, looked up, the tested form may be a part): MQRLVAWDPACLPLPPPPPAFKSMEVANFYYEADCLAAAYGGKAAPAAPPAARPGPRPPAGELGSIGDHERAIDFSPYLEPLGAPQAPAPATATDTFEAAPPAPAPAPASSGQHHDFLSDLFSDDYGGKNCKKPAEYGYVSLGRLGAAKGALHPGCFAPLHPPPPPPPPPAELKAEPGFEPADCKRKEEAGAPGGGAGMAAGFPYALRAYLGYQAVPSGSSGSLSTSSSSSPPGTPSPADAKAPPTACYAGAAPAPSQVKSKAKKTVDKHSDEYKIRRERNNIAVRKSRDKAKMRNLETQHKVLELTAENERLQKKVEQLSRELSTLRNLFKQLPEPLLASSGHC
# Retinoic acid receptor alpha (Homo sapiens), sequence (P10276 whole entry, looked up): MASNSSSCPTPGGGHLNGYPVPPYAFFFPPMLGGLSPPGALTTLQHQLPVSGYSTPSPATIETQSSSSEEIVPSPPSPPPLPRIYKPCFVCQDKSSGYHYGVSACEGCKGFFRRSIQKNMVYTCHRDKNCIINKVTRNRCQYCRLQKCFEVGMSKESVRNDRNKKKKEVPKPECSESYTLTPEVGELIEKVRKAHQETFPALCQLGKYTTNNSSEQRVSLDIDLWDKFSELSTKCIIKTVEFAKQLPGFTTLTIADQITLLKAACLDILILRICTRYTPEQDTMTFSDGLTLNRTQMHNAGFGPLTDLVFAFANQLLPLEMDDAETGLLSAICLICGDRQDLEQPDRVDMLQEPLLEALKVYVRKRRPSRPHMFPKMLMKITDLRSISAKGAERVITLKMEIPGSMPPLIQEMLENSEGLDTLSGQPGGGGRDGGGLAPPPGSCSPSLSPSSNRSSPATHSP
# Aryl hydrocarbon receptor (Homo sapiens), sequence (P35869 whole entry, looked up): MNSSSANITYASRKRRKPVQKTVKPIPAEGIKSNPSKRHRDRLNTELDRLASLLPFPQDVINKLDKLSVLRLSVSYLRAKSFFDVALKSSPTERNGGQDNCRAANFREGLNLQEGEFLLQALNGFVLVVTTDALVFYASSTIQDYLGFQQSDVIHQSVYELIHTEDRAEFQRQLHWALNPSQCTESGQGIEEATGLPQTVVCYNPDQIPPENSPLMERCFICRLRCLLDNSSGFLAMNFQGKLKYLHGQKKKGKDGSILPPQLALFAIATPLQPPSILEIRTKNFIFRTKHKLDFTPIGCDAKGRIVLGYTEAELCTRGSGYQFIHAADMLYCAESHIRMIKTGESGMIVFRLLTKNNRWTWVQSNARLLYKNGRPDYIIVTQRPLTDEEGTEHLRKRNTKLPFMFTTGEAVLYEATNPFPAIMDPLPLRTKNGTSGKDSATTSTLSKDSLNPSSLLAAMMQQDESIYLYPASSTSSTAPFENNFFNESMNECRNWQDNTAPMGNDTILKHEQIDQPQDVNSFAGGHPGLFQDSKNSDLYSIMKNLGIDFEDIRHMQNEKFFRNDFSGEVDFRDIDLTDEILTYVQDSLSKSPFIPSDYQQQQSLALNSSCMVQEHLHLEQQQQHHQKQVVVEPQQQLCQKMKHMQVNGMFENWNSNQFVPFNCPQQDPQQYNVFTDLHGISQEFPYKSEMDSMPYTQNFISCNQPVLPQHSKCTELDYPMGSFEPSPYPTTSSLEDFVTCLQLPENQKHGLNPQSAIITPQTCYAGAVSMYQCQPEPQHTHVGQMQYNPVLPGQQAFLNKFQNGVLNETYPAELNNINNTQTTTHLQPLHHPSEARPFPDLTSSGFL
# Hepatocyte nuclear factor 3-beta (Homo sapiens), sequence (Q9Y261 whole entry, looked up): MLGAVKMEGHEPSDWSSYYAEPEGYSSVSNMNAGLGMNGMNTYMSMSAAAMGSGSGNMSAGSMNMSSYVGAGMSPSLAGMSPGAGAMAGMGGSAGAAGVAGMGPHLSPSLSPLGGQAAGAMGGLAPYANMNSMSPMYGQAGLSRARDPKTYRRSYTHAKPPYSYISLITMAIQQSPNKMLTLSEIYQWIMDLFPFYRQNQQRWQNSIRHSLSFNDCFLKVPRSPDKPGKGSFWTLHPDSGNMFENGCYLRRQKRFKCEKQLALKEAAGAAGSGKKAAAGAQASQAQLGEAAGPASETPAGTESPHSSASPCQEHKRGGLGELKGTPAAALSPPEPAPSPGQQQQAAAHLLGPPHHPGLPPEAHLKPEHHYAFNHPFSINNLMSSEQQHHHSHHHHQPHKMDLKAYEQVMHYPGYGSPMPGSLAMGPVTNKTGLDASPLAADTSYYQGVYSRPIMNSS
structure (smiles),measurement,setting,value
COC(=O)c1ccc2cc(C(=O)OC)ccc2c1,outcome,[1],inactive
same,outcome,[2],inactive
same,outcome,[3],inactive
same,outcome,[4],inactive
same,outcome,[5],inactive
same,outcome,[6],inactive
same,outcome,[7],inactive
same,outcome,[8],inactive
same,outcome,[9],inactive
same,outcome,[10],inactive
same,outcome,[11],inactive
same,outcome,[12],inactive
same,outcome,[13],inactive
same,outcome,[14],inactive
same,outcome,[15],inactive
same,outcome,[16],inactive
same,outcome,[17],inactive
same,outcome,[18],inactive
same,outcome,[19],inactive
same,outcome,[20],inactive
CNC(=S)NN,outcome,[1],inactive
same,outcome,[2],inactive
same,outcome,[3],inactive
same,outcome,[4],inactive
same,outcome,[5],inactive
same,outcome,[6],inactive
same,outcome,[7],inactive
same,outcome,[8],inactive
same,outcome,[9],inactive
same,outcome,[10],inactive
same,outcome,[11],inactive
same,outcome,[12],inactive
same,outcome,[13],inactive
same,outcome,[14],inactive
same,outcome,[15],inactive
same,outcome,[16],inactive
same,outcome,[17],inactive
same,outcome,[18],inactive
same,outcome,[19],inactive
same,outcome,[20],inactive
CCCCCCCCCCc1ccccc1,outcome,[1],inactive
same,outcome,[2],inactive
same,outcome,[3],inactive
same,outcome,[4],inactive
same,outcome,[5],inactive
same,outcome,[6],inactive
same,outcome,[7],inactive
same,outcome,[8],inactive
same,AC50,[9],84.7 µM (active)
same,outcome,[10],inactive
same,outcome,[11],inactive
same,outcome,[12],inactive
same,outcome,[13],inactive
same,outcome,[14],inactive
same,outcome,[15],inactive
same,outcome,[16],inactive
same,outcome,[17],inactive
same,outcome,[18],inactive
same,outcome,[19],inactive
same,outcome,[20],inactive
CC(C)CCCC(C)CC=O (stereo not given),outcome,[1],inactive
same,outcome,[2],inactive
same,outcome,[3],inactive
same,outcome,[4],inactive
same,outcome,[5],inactive
same,outcome,[6],inactive
same,outcome,[7],inactive
same,outcome,[8],inactive
same,outcome,[9],inactive
same,outcome,[10],inactive
same,outcome,[11],inactive
same,outcome,[12],inactive
same,outcome,[13],inactive
same,outcome,[14],inactive
same,outcome,[15],inactive
same,outcome,[16],inactive
same,outcome,[17],inactive
same,outcome,[18],inactive
same,outcome,[19],inactive
same,outcome,[20],inactive
CCCCC(CC)COC(=O)c1ccccc1O (stereo not given),outcome,[1],inactive
same,outcome,[2],inactive
same,outcome,[3],inactive
same,outcome,[4],inactive
same,outcome,[5],inactive
same,outcome,[6],inactive
same,outcome,[7],inactive
same,outcome,[8],inactive
same,outcome,[9],inactive
same,outcome,[10],inactive
same,outcome,[11],inactive
same,outcome,[12],inactive
same,outcome,[13],inactive
same,outcome,[14],inactive
same,AC50,[15],32.5 µM (active)
same,outcome,[16],inactive
same,outcome,[17],inactive
same,outcome,[18],inactive
same,outcome,[19],inactive
same,outcome,[20],inactive
C=C(C)[C@@H]1CCC2=CCC[C@@H](C)[C@]2(C)C1,outcome,[1],inactive
same,outcome,[2],inactive
same,AC50,[3],67 µM (active)
same,outcome,[4],inactive
same,outcome,[5],inactive
same,AC50,[6],100 µM (active)
same,outcome,[7],inactive
same,outcome,[8],inactive
same,outcome,[9],inactive
same,outcome,[10],inactive
same,outcome,[11],inactive
same,outcome,[12],inactive
same,outcome,[13],inactive
same,outcome,[14],inactive
same,AC50,[15],57.2 µM (active)
same,outcome,[16],inactive
same,outcome,[17],inactive
same,outcome,[18],inactive
same,outcome,[19],inactive
same,outcome,[20],inactive
